According to the supplement of paper PMC6555819:

The sequences below were run on RARb:RXRa (NR concentration 270 nM, RXRa partner concentration 90 nM) (assay: PBM binding z-score (relative to random genomic background probes); higher = stronger binding; sequences stand for … in GC…GCGATTGACAGCGTAGAATGAAGG).
Summary of the method: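 Random background probes are the reference for binding z-scores. These scores derive from regression-normalized fluorescence on custom Agilent 4×180K protein-binding microarrays incubated 1 h with ligand-free nuclear receptor dimers. Binding was detected with antibodies against each partner (one per run).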
Sequence CCTAGTTGGTCAGCAGGTCACACACCGGATATGA has a PBM binding z-score of 2.75.
AGTCAAAGTTCAGGAGGAGGTAACGTAAAGCACG gave a PBM binding z-score of 4.57.
Sequence CCAGACAGGTGAGAAGTTAACTCAGCCTCGATTA has a PBM binding z-score of 0.4.
With TCGAGTAGGTTAGTCGGGGCATTAAGCCAACATA the PBM binding z-score was 0.306.
Sequence CCTTCTGGGCCACGAAAGGTCATTGATTCAGTGA has a PBM binding z-score of 4.21.
TGTCAAAGTTCAAAGGTAACGTTAGTATCCACAC showed a PBM binding z-score of 5.29.
In the case of GCGAGTTGGTCAGTAAAAGGTCACACACCGGTCG, the PBM binding z-score is reported as 4.33.
Sequence ATATGTAGGTTAAGGGACATTCAGGTTGGTTCGC has a PBM binding z-score of 1.57.
CCTATTAGTTGGCCATAAGGGCAACCGAAGCTCG gave a PBM binding z-score of 1.11.
Work on GCTGCTAGGTCAAATGATGGTCAGCTAAAGCTCG yielded a PBM binding z-score of 4.13.
With GCAGACAGGTGAAACGCAGGTCACTCAGGGTGGC the PBM binding z-score was 2.44.
With TCTATTAGTTGATTAGGACAACCGAAACAGCGGA the PBM binding z-score was 0.68.
ACTATTAGTTGACTCAGGGCAACCGATACGACGC was tested, and the PBM binding z-score was 0.893.
ATCTCTACGTAAAGATAGTTCAGTGAATGCAAAT showed a PBM binding z-score of 0.474.
Work on CGTTACGGGTCACGAGGTTATAGCACGACGAGCG yielded a PBM binding z-score of 4.56.
Sequence TTTCAAAGTTCAAAGGTAACGTAAGTATCCACAC has a PBM binding z-score of 4.99.
TCTGGCAGGCCAGAGGGTCACTCAAGAGGTACGG was tested, and the PBM binding z-score was 2.31.
For TCATATAGGTAAAGGTGTAAGTCGAACGATATGA, the PBM binding z-score was 0.413.
TTATATAGGTAAAGGTGAAAGTCGAACGATATGA gave a PBM binding z-score of 1.88.
GATACAGGGTCACGGCCAGAGTACGCGTATTGAT was tested, and the PBM binding z-score was 4.89.
GCTAGCAGGCAATTTGGGTCACTCAATGACGGGC gave a PBM binding z-score of 0.971.
Sequence CCTAGCCGGCCAGGGTCACTCAAGCATTTCGCTT has a PBM binding z-score of 2.56.
ACGGACAGGTGAGTGAAGGTAACTCAGCTGGACG was tested, and the PBM binding z-score was 0.913.
ATCTCTAGGTAACCAAGTTCAGTGGATGCCGAAC gave a PBM binding z-score of 1.18.
CCTAGCAGGCCAATCTGGGGCACTCAAGGCTTGA gave a PBM binding z-score of 0.323.
CGTCCAAGGACAAAGGTCAGTGAAGAGATGACGG was tested, and the PBM binding z-score was 4.56.
GATACAGGGTCAAGGCTAGAGTACGCGTATTGAT showed a PBM binding z-score of 4.43.
For AATACAGGGTCTTCGTAGGCCAGAGTACGCACAG, the PBM binding z-score was 0.544.
Sequence CCTACTGGGCCAAGGTCATGGATCAGTCAAAGCA has a PBM binding z-score of 3.53.
GGAACGCGGGCAAAGTTGATAGCATCTGTCGACG gave a PBM binding z-score of 0.414.
Work on ACTATTAGTTGAGACGATGGCAACCGATAGGTTG yielded a PBM binding z-score of -0.199.
Sequence CAGCCTATGTCAGGGCCAGTATAGGAGGAACGTT has a PBM binding z-score of 0.105.
CCGACTGGGGCTAGGTTACCATAACGCACAGCCA showed a PBM binding z-score of 0.392.
CGAACTAGGTCATTGACAGGACTGTGAATAGTAA was tested, and the PBM binding z-score was 3.43.
In the case of CGAACGAGGGCCTGAGTTGATAGCAAATGCCGAT, the PBM binding z-score is reported as -0.393.
Sequence GCTAGTAGGCCATTTGGGTCACTCAATGACGGGC has a PBM binding z-score of 1.47.
GCTGCTAGGTGAGGTTGGTCAGCTAACGGGTACG gave a PBM binding z-score of 0.502.
Work on ATACCAGGGTGATCGTGAGGTCGTTGATACTAAC yielded a PBM binding z-score of 1.23.
Sequence GCTAGCAGGCCATTTGGGTGACTCAATGACGGGC has a PBM binding z-score of 0.0482.
In the case of GCTGCTAGGTCAGGTTGGTCAGCAAACGGGTACG, the PBM binding z-score is reported as 3.25.
